Assay outcomes deposited in PubChem BioAssay by National Center for Advancing Translational Sciences (NCATS).
Most compounds without a hit are left out; they make up all but 18% or so of the library.
TDP1 cell noCPT: qHTS for Inhibitors of human tyrosyl-DNA phosphodiesterase 1 (TDP1): qHTS in cells in absence of CPT; Potency, µM (top dose mostly 46.2 µM), usual class: inhibitors; AID 686978, 2013; DT40 Tdp1-/- hTDP1 cells, no CPT, ATP luminescence, 48 h; actives 15% (n = 420,000); note: nearly all actives have a fitted effect of over 55% in size
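Cells were dispensed at 400 per well, compounds added by pin tool, plates incubated ≥48 hr at 37 °C, then CellTiter-Glo added for 30 min at room temperature before luminescence reading. Line: DT40 Tdp1-/- complemented with hTDP1; camptothecin omitted.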
TDP1 inh: qHTS Assay for Inhibitors of Tyrosyl-DNA Phosphodiesterase (TDP1) | recombinant TDP1, AlphaScreen DNA substrate cleavage | Potency, µM (series often up to 130 µM), actives largely listed as inhibitors | Tyrosyl-DNA phosphodiesterase 1 (Homo sapiens), Q9NUW8 | actives 0.28% (n = 350,000); note: nearly all actives have a fitted effect of over 40% in size
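Steps: enzyme plus compound, 15 min RT; add biotin/phosphotyrosine-FITC oligonucleotide (15 nM final), react 5 min; add donor/acceptor beads (10 ug/ml final), 10 min; read AlphaScreen. Tdp1 at 1 nM final.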
Six1-Eya2 blk: qHTS Assay for Inhibitors of the Six1/Eya2 Interaction | actives 0.56% (n = 360,000) | AlphaScreen GST-Six1/His-Eya2 binding, biochemical; stronger effect = lower value | activity change, % (concentration not given with the values) | AID 651725, 2012; in the data active = activity change below about -65%; inconclusive = mostly about -30% to -63%
Target sequence (O00167 whole entry, looked up): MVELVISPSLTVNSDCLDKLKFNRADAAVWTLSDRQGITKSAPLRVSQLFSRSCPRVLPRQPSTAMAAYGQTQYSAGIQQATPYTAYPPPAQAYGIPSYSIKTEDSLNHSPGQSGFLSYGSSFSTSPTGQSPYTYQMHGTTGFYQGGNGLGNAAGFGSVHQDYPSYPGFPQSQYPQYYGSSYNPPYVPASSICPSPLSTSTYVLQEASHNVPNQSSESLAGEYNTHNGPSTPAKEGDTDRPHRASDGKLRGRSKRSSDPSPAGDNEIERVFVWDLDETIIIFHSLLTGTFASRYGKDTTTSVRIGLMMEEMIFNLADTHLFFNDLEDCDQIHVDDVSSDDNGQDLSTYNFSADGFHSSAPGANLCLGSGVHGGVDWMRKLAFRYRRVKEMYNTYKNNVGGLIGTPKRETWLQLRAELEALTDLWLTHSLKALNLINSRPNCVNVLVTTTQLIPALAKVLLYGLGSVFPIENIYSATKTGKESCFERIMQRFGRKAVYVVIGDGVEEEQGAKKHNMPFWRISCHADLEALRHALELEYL
Target sequence (Q15475 whole entry, looked up): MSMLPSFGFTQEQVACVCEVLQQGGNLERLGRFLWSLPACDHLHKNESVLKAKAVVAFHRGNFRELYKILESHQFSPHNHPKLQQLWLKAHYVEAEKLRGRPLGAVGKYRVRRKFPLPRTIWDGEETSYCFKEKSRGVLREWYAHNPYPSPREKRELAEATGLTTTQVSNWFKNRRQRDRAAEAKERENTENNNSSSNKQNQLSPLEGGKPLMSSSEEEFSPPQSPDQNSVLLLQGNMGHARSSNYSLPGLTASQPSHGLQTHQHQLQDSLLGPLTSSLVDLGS
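Six1/Eya2 binding was read as AlphaScreen signal after compounds were pinned into GST-Six1 plus His-tagged Eya2 (5X stock 250/500 nM) in pH 8.0 Tris/NaCl/TCEP buffer, beads added, then incubated 1 h, 37 C, dark.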
TDP1 cell CPT: qHTS for Inhibitors of human tyrosyl-DNA phosphodiesterase 1 (TDP1): qHTS in cells in presence of CPT. AID 686979, 2013. Potency, µM (titrated, usually from 46.2 µM), most hits filed as inhibitors. chicken DT40 Tdp1-/-;hTDP1 cells + 20 nM CPT, ATP luminescence, 48 h. actives 12% (n = 420,000); note: nearly all actives have a fitted effect of over 55% in size
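Chicken DT40 Tdp1-/- cells stably complemented with human TDP1 were seeded at 400 cells/well in medium containing 20 nM camptothecin, exposed to pin-transferred compounds, and grown at 37 °C for at least 48 hr. Viability was read as ATP luminescence.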
IL1B secr inh: qHTS for Inhibitors of Inflammasome Signaling: IL-1-beta AlphaLISA Primary Screen; AID 743279, 2014; actives 4.7% (n = 360,000); activity change, % at 57.5 µM; THP-1 LPS/ATP IL-1B secretion, AlphaLISA, 16 h; stronger effect = lower value; in the data active = activity change below about -50%; inconclusive = mostly about -30% to -49%
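THP-1 cells pretreated 1 hr with compounds (up to 57.5 uM final), then stimulated with LPS (250 ng/mL final) plus ATP (1.25 mM final); secreted IL-1B measured by AlphaLISA after 16 hr, decreased signal indicating inhibition.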
CtBP-E1A inh: qHTS Assay for Inhibitors of the CtBP/E1A Interaction. AlphaScreen GST-E1A/His-CtBP binding, 1536-well; stronger effect = lower value. activity change, % (no concentration beside the values). actives 0.49% (n = 340,000); in the data active = activity change below about -65%; inconclusive = mostly about -30% to -63%
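AlphaScreen with 125 nM GST-E1A and 125 nM His-CtBP (5X stocks) in Tris pH 8.0, 300 mM NaCl, BSA, Tween 20, TCEP. Compounds preincubated 2 h at 37 deg C, then glutathione donor/nickel acceptor beads added for 1 h at 37 deg C in dark.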
Hits are given with their value; – = inactive; ? = inconclusive; · = no result given; [ ] = remark or other dose. Unless noted, calls come from the whole dose curve; as a rule, active = well fitted curve in the direction sought with a large enough effect; inconclusive = small, poorly fitted or top-dose-only effect, or another doubt; inactive = no such curve, though single readings can be large; an effect the other way counts as inactive or inconclusive.

SMILES	TDP1 cell noCPT	TDP1 inh	Six1-Eya2 blk	TDP1 cell CPT	IL1B secr inh	CtBP-E1A inh
Cc1ccc(-n2c(SCc3nc4ccccc4c(=O)[nH]3)nnc2-c2ccccc2O)cc1	–	–	–	–	–	–
COc1cc(/C=N/NC(=O)c2ccc3ccccc3c2)ccc1Oc1ccc([N+](=O)[O-])cn1	?	–	–	?	–	–
CC(=O)Nc1cccc(/C(C)=N/NC(=O)c2ccc(NS(=O)(=O)c3cccs3)cc2)c1	–	–	–	–	–	–
COc1ccc(N2CC(C)Cn3c2nc2c3c(=O)n(Cc3ccc(C)cc3)c(=O)n2C)c(OC)c1 (stereo not given)	16.4µM	–	–	?	?	–
Cc1csc(N(C)C(=O)CSc2nnc(COc3ccccc3C)o2)n1	–	–	–	?	–	–
COc1ccc(CNCCC(c2ccccc2)c2ccc(OC(C)C)cc2)cc1OC (stereo not given)	23µM	·	–	23µM	·	–
CCCc1cc(C(=O)Nc2c(C)n(C)n(-c3ccccc3)c2=O)no1	–	–	–	–	–	–
CC(=O)C1=CCC(c2ccc(Cl)cc2)N(S(=O)(=O)c2ccccc2)C1 (stereo not given)	18µM	·	–	21µM	–	–
ClCc1cc2ccccc2nc1Cl	8.2µM	–	–	10µM	–	–
COc1cccc(C2=CC(c3cc(OC)ccc3OC)n3nnnc3N2)c1 (stereo not given)	6.51µM	–	–	7.31µM	-76.6	–
Cc1cc(C)cc(N=c2c([N+](=O)[O-])nn(-c3cccc(Cl)c3)n2O)c1	?	–	?	11.2µM	–	?
Cc1c2cnn(-c3ccccc3)c(=O)c2c(C)n1CCCC(=O)Nc1cc(F)ccc1F	?	–	·	–	·	·
CCCSc1nc(-c2ccccc2)[nH]c1S(=O)(=O)c1ccc(C)cc1	18µM	–	·	?	·	·
CN(C)CCCN(C(=O)c1ccc2c(c1)OCCO2)c1nc2ccccc2s1	16µM	–	·	?	·	·
CCN(Cc1ccccc1)C(=O)COC(=O)CNC(=O)c1ccc(C)s1	–	–	–	–	–	–
COc1ccc(-c2noc(-c3ccccc3C(=O)Nc3cccc(OC)c3)n2)cc1	16.4µM	–	–	?	–	–
Cc1ccc(C)c(S(=O)(=O)N2CCN(C(=O)CN3C(=O)C4CC=CCC4C3=O)CC2)c1 (stereo not given)	–	–[0.505 µM]	–	–	–	–
CO/N=C/C(C#N)=C/c1ccc(OC)cc1	–	–	–	–	–	–
c1ccc(Cn2ncc3c(N4CCN(c5ccccc5)CC4)ncnc32)cc1	16µM	·	–	18µM	?	–
Cc1ccc(OCCC(=O)OCC(=O)N2CCN(S(=O)(=O)c3ccc(Cl)cc3)CC2)cc1	?	–[0.505 µM]	–	?	-59	–
O=C(COC(=O)c1cc2c(s1)CCC2)Nc1ccc(F)cc1	15µM	35µM	–	?	–	–
O=C(CSc1c2c(nc3ccccc13)CCCC2)NCc1ccco1	–	–	–	–	–	–
CC(=O)c1ccc(NC(=O)c2cnn(-c3cccc(F)c3)c2-n2cccc2)cc1	23µM	–	·	?	·	·
CC(O)CNc1ncnc2nc[nH]c12 (stereo not given)	–	–	–	–	–	–
Cc1ccc(N2CCN(S(=O)(=O)c3ccc(-n4cnnn4)cc3)CC2)c(C)c1	–	–	–	?	–	–
Cc1ccccc1NC(=O)CSc1nc2ccc(NC(=O)c3ccccc3)cc2s1	16.4µM	–	·	?	·	·
